Laboratory results from PubChem BioAssay AID743330 (NMMLSC, 2014).
Activity calls are given as the source filed them. The rule behind the calls is not given here.

Test system: Ras
Assay: GTPase panel EC50 shift with labeled GTP level, profiling panel, mechanism study, biochemical, four GTPases, bead flow cytometry (AID 743330)
Settings: bead-based flow cytometry, fluorescent GTP binding to GTPases

SMILES	EC50
CCC1(C)Cc2c(sc(NC(=S)NC(=O)c3ccccc3)c2C(=O)O)CO1 (configuration not stated)	0.005 µM (active)
CC1(C)Cc2c(sc(NC(=S)NC(=O)c3ccc(F)cc3)c2C(=O)O)CO1	0.031 µM (active)
